# Screening data: PubChem, several laboratories
# The list is not random: actives were taken first. Their share in the collection is about 5.2%.
# PfM18AAP inh: PfM18AAP inhibitors, malaria aminopeptidase, primary screen, biochemical, QFRET, recombinant enzyme | 1.2% of 290,000 active | H-Glu-NHMec fluorogenic cleavage | AID 1822, 2009 | inhibition, % at 7.35 µM | M18 aspartyl aminopeptidase (Plasmodium falciparum 3D7);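 active = inhibition above the campaign mean inhibition over all tested compounds plus 3 SD, cut at about 28% in these data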
# APOBEC3G inh: APOBEC3G DNA deaminase inhibitors, primary screen, biochemical, fluorescence, single-stranded DNA substrate, uHTS | DNA dC->dU-editing enzyme APOBEC-3G (Homo sapiens), Q9HC16 | AID 493012, 2011 | recombinant A3G, ssDNA deamination FAM/TAMRA fluorescence | inhibition, % at 20 µM | 0.28% of 330,000 active;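 active = inhibition of at least 40% at 20 µM, with no more than 30% in the related APOBEC3A deaminase screen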
# Target sequence (Q9HC16 whole entry, looked up): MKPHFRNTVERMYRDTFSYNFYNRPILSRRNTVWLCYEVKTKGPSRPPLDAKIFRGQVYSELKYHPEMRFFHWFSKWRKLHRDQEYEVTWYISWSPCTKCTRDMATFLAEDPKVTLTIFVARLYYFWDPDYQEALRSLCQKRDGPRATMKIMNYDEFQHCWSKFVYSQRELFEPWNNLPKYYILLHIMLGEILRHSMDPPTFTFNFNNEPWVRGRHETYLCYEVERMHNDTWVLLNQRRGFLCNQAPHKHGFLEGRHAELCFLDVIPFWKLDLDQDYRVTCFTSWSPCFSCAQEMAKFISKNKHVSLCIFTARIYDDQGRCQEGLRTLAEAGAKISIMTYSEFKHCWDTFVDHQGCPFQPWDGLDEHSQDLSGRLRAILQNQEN
# ALR H2O2 inh: inhibitors of human ALR sulfhydryl oxidase, primary screen, biochemical, H2O2 detection, HRP-luminol luminescence, single point | FAD-linked sulfhydryl oxidase ALR (Homo sapiens), P55789 | purified ALR, DTT oxidation | inhibition, % (no concentration beside the values) | 3.8% of 290,000 active;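 active = mean replicate inhibition above about 79%, with every replicate also reaching it, limit read from the data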
# Target sequence (P55789 whole entry, looked up): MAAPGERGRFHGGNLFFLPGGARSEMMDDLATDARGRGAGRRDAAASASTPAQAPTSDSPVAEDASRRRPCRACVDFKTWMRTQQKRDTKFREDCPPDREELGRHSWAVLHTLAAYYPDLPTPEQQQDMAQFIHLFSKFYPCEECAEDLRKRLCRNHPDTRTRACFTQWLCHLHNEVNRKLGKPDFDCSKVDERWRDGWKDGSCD
# CendR NRP1 mod: modulators of CendR peptide binding to NRP-1, primary screen, biochemical, fluorescence polarization, uHTS; FAM-RPARPAR peptide binding to NRP-1; 0.85% of 360,000 active; inhibition, % at 25 µM; Neuropilin-1 (Homo sapiens), O14786;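 active = inhibition or corrected inhibition above about 18%, plus a signal ratio from 0.5 to 1.5, limit read from the data, passing the limit was not always enough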
# A3A deaminase: APOBEC3A ssDNA deaminase inhibitors, primary screen, selectivity assay for APOBEC3G inhibitor project, biochemical, FAM/TAMRA oligo cleavage fluorescence. 0.41% of 330,000 active. AID 493011, 2011. recombinant A3A, FAM/TAMRA ssDNA deamination fluorescence. inhibition, % at 20 µM;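 active = at least 40% inhibition at 20 µM here, with at most 30% in a related deaminase screen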
# CR mimetic SO: reduction of superoxide in aged yeast, primary screen, HTS; S. cerevisiae aged cells, superoxide DHE fluorescence; hits give low values; superoxide response (% of plate mean), % at 10 µM; 0.18% of 330,000 active; AID 2690, 2010;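 active = superoxide response under a set limit, about three screen SD below normal, cut at about 65% in these data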;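 note: yeast aged for seven days with compound at 30 °C before DHE staining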
# A number is an active result; - = inactive; . = not tested or not shown.
SMILES,PfM18AAP inh,APOBEC3G inh,ALR H2O2 inh,CendR NRP1 mod,A3A deaminase,CR mimetic SO
CCOc1cc(/C=C/c2cc(C(F)(F)F)[nH]c(=O)n2)ccc1O,-,-,99,-,-,-
O=S(=O)(Nc1ncnc2sc3c(c12)CCC3)c1cc(F)ccc1F,-,-,93.6,-,-,-
CC(NC(=O)NC12CC3CC(CC(C3)C1)C2)c1ccc2c(c1)OCO2 (stereo not given),-,-,-,-,-,-
Nc1ccc(NC(=O)c2cccs2)cc1,-,-,98,-,-,-
CNC(=O)/C(C#N)=C/c1ccc(-c2ccc(Cl)cc2)o1,-,-,-,-,-,-
CCOC(=O)c1cc(CO)cc(C(=O)OCC)c1,-,-,-,-,-,-
Cc1cc(C)n2nc(C(=O)N3CCN(c4ccc([N+](=O)[O-])cc4)CC3)nc2n1,-,-,97,-,-,-
COc1ccc(F)cc1CSc1nnnn1-c1ccc(O)cc1,-,-,-,23,-,-
CCC(C)NS(=O)(=O)c1ccc(OCC(=O)Nc2ccc3c(c2)OCO3)cc1 (stereo not given),-,-,-,-,-,-
CCN1CCCc2cc(CN(CCN3CCOCC3)C(=S)Nc3ccccc3OC)ccc21,-,-,99,-,-,-
COc1cccc(NC(=S)N2CCC(C(=O)c3ccc(F)cc3)CC2)c1,.,.,.,-,.,.
CCN(CC)C(=O)Cn1cc(C(=O)C(=O)N2CCN(c3ccccc3)CC2)c2ccccc21,-,-,-,24.6,-,-
S=c1[nH]nc(Cc2noc3ccccc23)n1-c1ccc(Cl)cc1,-,-,92,-,-,-
Cc1c(Br)cnn1C(C)C(=O)N1CCN(c2ccc(F)cc2)CC1 (stereo not given),.,-,94,-,-,-
COc1ccc(-c2cc(C(F)(F)F)nc(S(=O)(=O)CCC(=O)N3CCOCC3)n2)cc1,-,-,90,-,-,-
CCCCC(NC(=O)Cc1c(C)c2cc3c(C)c(C)oc3c(C)c2oc1=O)C(=O)O (stereo not given),-,-,97,-,-,-
COC(=O)c1c(NC(=O)/C=C/C(=O)O)sc(C)c1-c1ccc(C)c(C)c1,-,-,.,-,-,-
COc1ccc([C@H]2CC(=O)c3c(O)cc(O)cc3O2)cc1O,-,-,-,-,-,-
CCOC(=O)/C(=C\c1ccccc1)C(=O)CCN1CCOCC1,.,.,.,-,.,.
O=C(Nc1cccc(C(F)(F)F)c1)C1CC(=O)N(Cc2ccco2)C1 (stereo not given),.,.,.,-,.,.
CCC(C(=O)c1ccc(O)cc1)c1ccccc1 (stereo not given),-,-,-,-,-,-
CCOC(=O)c1ccc(NC(=O)c2cccc(S(=O)(=O)N3CCOCC3)c2)cc1,-,-,-,-,-,-
O=C(O[C@@H]1Cc2c(O)cc(O)cc2O[C@@H]1c1cc(O)c(O)c(O)c1)c1cc(O)c(O)c(O)c1,64,-,.,.,-,.
Cn1c(=O)c2c(nc(Cl)n2Cc2ccc(Cl)c(Cl)c2)n(C)c1=O,-,-,-,-,-,-
CN(C)c1cc(Nc2ccc(O)cc2)c([N+](=O)[O-])c2nonc12,-,-,-,-,-,-
SMILES,PfM18AAP inh,APOBEC3G inh,ALR H2O2 inh,CendR NRP1 mod,A3A deaminase,CR mimetic SO
COc1ccc([N+](=O)[O-])cc1NC(=O)CSc1ccc2ccccc2c1,-,-,99,-,-,-
Clc1ccc(-c2nnc(-c3ccccc3)o2)c(Cl)c1,-,-,-,-,-,-
CN(C)CCn1c2c(c(SCC(=O)Nc3ccccc3)nc1=O)CCCC2,.,-,-,-,-,-
COc1cc([N+](=O)[O-])cc(/C=N/NC(=O)C(C)Nc2cccc3ccccc23)c1O (stereo not given),-,-,-,31.8,-,-
S=c1[nH]nc(-c2ccncc2)n1CC1CCCO1 (stereo not given),-,-,93,-,-,-
COc1cc(CC(=O)OCC(=O)NCC(C)C)cc(OC)c1OC,-,-,-,-,-,-
C/C=C/c1ccc(OCC(=O)OCc2csc(CC(=O)Nc3ccccc3C)n2)c(OC)c1,-,-,-,-,-,-
CCCCCCCCCC[n+]1cccc2c3ccccc3ccc21,-,.,.,-,.,.
CN(Cc1ccc2c(c1)CCCN2C)C(=O)[C@H]1O[C@@H](n2ccc(=O)[nH]c2=O)[C@H](O)[C@@H]1O,.,.,.,27.4,.,.
Cc1ccsc1/C=C1\SC(N2CC(C)OC(C)C2)=NC1=O (stereo not given),-,-,100,-,-,-
O=C(Nc1ccc(N2CCCCCC2)cc1)c1ccc[nH]1,.,-,99,-,-,-
COc1cc(C(=O)N/N=C(\C)Cn2nc([N+](=O)[O-])cc2C)ccc1O,-,-,83,-,-,-
Nc1nc(-c2cccnc2)nn1C(=O)c1ccccc1Cl,-,.,.,-,.,.
Cn1ccnc1Sc1ccc(/C=N/NC(=O)c2ccccc2[N+](=O)[O-])cc1[N+](=O)[O-],-,-,-,-,-,-
S=C(N/N=C/c1ccc(Cl)cc1)N1CCOCC1,30,-,-,-,-,-
O=C(CCn1c(=S)[nH]c2ccccc2c1=O)NCCCN1CCOCC1,-,-,-,-,-,-
CN(C)S(=O)(=O)c1cccc(-c2csc(N/N=C/c3ccco3)n2)c1,-,-,-,-,-,-
O=C(COc1ccccc1)Nc1ccc(N2CCCCC2)cc1,.,-,-,-,-,-
CC(C)(C)NC(=O)Cn1c(SCC(=O)NC2CCCCC2)nc2ccccc21,-,-,-,-,-,-
C=CCCC(=O)Nc1ccc(COC(=O)N2CCOCC2)cc1,-,-,-,-,-,-
CCc1ccccc1Nc1nc(N)nc(CSCC(=O)c2cc(C)n(C)c2C)n1,-,-,98,-,-,-
CCN(CC)CCSc1nc2ccccc2c(=S)n1-c1ccccc1,-,-,-,.,-,-
N#CC(C#N)=Cc1ccc(OC(=O)c2ccccn2)cc1,-,.,97,-,.,-
C[C@@H]1CN([C@@H](C)CO)C(=O)CCCn2nncc2CO[C@H]1CN(C)Cc1ccc(-c2ccccc2)cc1,.,.,.,-,.,.
